Laboratory results from PubChem BioAssay (Tox21).
Inconclusive results are not listed. Calls of active or inactive are those of the source. Unless noted, calls come from the whole dose curve; as a rule, active = well fitted curve in the direction sought with a large enough effect in the repeat runs; inconclusive = weak or mixed curves; inactive = no such curve, though single readings can be large; an effect the other way counts as inactive or inconclusive.

Key:
[1] = A CellTox Green Cytotoxicity Assay to monitor cytotoxicity in HepG2 cells - 0 hour (AID 1224882); note: % is set by controls: 0 for no effect and ±100 for the full control effect; nearly all actives have a fitted effect of over 35% in size
Summary of the method: (§1)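 Read-out is fluorescence of a cyanine dye excluded from live cells that stains DNA of dead HepG2 cells, with signal proportional to cytotoxicity. Plates were read at 0, 8, 16, 24, 32 and 40 h after compound addition.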

[2] = A CellTox Green Cytotoxicity Assay to monitor cytotoxicity in HepG2 cells - 32 hour (AID 1224883); note: % is set by controls: 0 for no effect and ±100 for the full control effect; nearly all actives have a fitted effect of over 50% in size
Summary of the method: as §1

[3] = A CellTox Green Cytotoxicity Assay to monitor cytotoxicity in HEK293 cells - 8 hour (AID 1224884); note: % is set by controls: 0 for no effect and ±100 for the full control effect; nearly all actives have a fitted effect of over 35% in size
Summary of the method: (§2)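 Nonlytic real-time cytotoxicity: HEK293 + CellTox Green reagent plated, 5 h preincubation, pintool compound addition (23 nL in DMSO), 37 C for 40 h, fluorescence measured at successive time points.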

[4] = qHTS RealTime-Glo MT Cell Viability Assay in HepG2 cells - 16 hour (AID 1224885); note: % is set by controls: 0 for no effect and ±100 for the full control effect; nearly all actives have a fitted effect of over 50% in size
Summary of the method: (§3)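 Real-time, nonlytic viability: 600 HepG2 cells/well mixed with NanoLuc enzyme plus prosubstrate; 5 h settle, compound (DMSO) added by pintool; luminescence monitored over 40 h at 37 C.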

[5] = qHTS RealTime-Glo MT Cell Viability Assay in HEK293 cells - 24 hour (AID 1224886); note: nearly all actives have a fitted effect of over 50% in size; note: potency is the fitted concentration of half-maximal effect
Summary of the method: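 Cells + reagent dispensed (600 cells/well, HEK293) → 5 h at 37 C/5% CO2 → 23 nL compound in DMSO pinned → 40 h at 37 C → luminescence read at 0, 8, 16, 24, 32, 40 h.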

[6] = A CellTox Green Cytotoxicity Assay to monitor cytotoxicity in HEK293 cells - 16 hour (AID 1224888); note: % is set by controls: 0 for no effect and ±100 for the full control effect; nearly all actives have a fitted effect of over 35% in size
Summary of the method: as §2

[7] = qHTS RealTime-Glo MT Cell Viability Assay in HepG2 cells - 0 hour (AID 1224889); note: nearly all actives have a fitted effect of over 50% in size; note: potency is the fitted concentration of half-maximal effect
Summary of the method: as §3

[8] = A CellTox Green Cytotoxicity Assay to monitor cytotoxicity in HepG2 cells - 8 hour (AID 1224890); note: % is set by controls: 0 for no effect and ±100 for the full control effect; nearly all actives have a fitted effect of over 45% in size
Summary of the method: as §1

[9] = biological target: Androgen receptor (Homo sapiens) (UniProt P10275); experiment: qHTS assay to identify small molecule antagonists of the androgen receptor (AR) signaling pathway using the MDA cell line in the presence of 0.5 nM R1881 (AID 1259243)
Summary of the method: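 Luciferase luminescence is the read-out: compounds are tested for suppressing 0.5 nM R1881-driven MMTV reporter activity in MDA-kb2 cells after 16 hr at 37C.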

[10] = qHTS assay to identify small molecule HDAC inhibitors (AID 1259364); note: nearly all actives have a fitted effect of over 45% in size; note: potency is the fitted concentration of half-maximal effect
Summary of the method: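 Luminescence from a cell-permeant luminogenic class I/II HDAC substrate reports endogenous deacetylase activity in intact HCT-116 cells treated with compounds for 2 h.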

[11] = qHTS assay to identify small molecule agonists of the sonic hedgehog signaling (Shh) pathway (AID 1259368; calls by dose curve;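 note: NIH/3T3-derived 3T3Gli1-Luc cells carrying a stable Gli1-driven firefly luciferase reporter; series mostly up to about 92 µM; % is set by controls: 0 for no effect and ±100 for the full control effect; nearly all actives have a fitted effect of over 15% in size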)
Summary of the method: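 3T3Gli1-Luc (NIH/3T3 clone, stable Gli1-Luc); 4 hr pre-incubation, then cpd in DMSO 24 hr, 37 C/5% CO2; luciferase reagent 30 min RT; luminescence.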

[12] = qHTS assay to identify small molecule antagonists of the sonic hedgehog signaling (Shh) pathway (AID 1259369; calls by dose curve; note: nearly all actives have a fitted effect of over 45% in size; note: potency is the fitted concentration of half-maximal effect)
Summary of the method: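 3T3Gli1-Luc, conditioned-medium-stimulated, 24hr cpd, 37C/5% CO2; Gli1-driven firefly Luc luminescence after 30min RT with luciferase reagent. Cells plated 4hr before cpd.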

[13] = qHTS assay to identify small molecule antagonists of the estrogen receptor alpha (ER-alpha) signaling pathway using the BG1 cell line in the presence of 0.1 nM 17-beta-estradiol - cell viability counter screen (AID 1259241); note: % is set by controls: 0 for no effect and ±100 for the full control effect; nearly all actives have a fitted effect of over 40% in size
Summary of the method: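 Estradiol-stimulated (0.1 nM) VM7Luc4E2 cells exposed to compounds 22 hr; viability measured by fluorescence of cleaved CellTiter-Fluor substrate after 30 min.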

[14] = qHTS assay to identify small molecule antagonists of the androgen receptor (AR) signaling pathway using the MDA cell line in the presence of 0.5 nM R1881 - cell viability counter screen (AID 1259242); note: % is set by controls: 0 for no effect and ±100 for the full control effect; nearly all actives have a fitted effect of over 45% in size
Summary of the method: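 Counter screen for cytotoxicity run in the same wells as the AR antagonist reporter screen: MDA-kb2 cells were treated 16 hr with test compounds and 0.5 nM R1881, then live-cell protease activity was measured by fluorescence.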

[15] = biological target: Estrogen receptor (Homo sapiens) (UniProt P03372); experiment: qHTS assay to identify small molecule antagonists of the estrogen receptor alpha (ER-alpha) signaling pathway using the BG1 cell line in the presence of 0.1 nM 17-beta-estradiol (AID 1259244)
Summary of the method: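 Cells: VM7Luc4E2, endogenous ER-alpha, 4x ERE-luc stable. Pre-culture 5 d, phenol red-free, charcoal-stripped FBS. Plated 24 h, compound + E2 0.1 nM final, 22 h 37C/5% CO2. Readout ONE-Glo luminescence.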

[16] = qHTS assay to identify small molecule HDAC inhibitors - cell viability counter screen (AID 1259365)
Summary of the method: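 After overnight seeding at 1,500 cells per well, wild-type HCT-116 cultures took up compounds in DMSO for 2hr at 37 C. Viable cell content came from luminescence with CellTiter-Glo.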

[17] = qHTS assay to identify small molecule agonists of the sonic hedgehog signaling (Shh) pathway - cell viability counter screen (AID 1259366); note: nearly all actives have a fitted effect of over 50% in size; note: potency is the fitted concentration of half-maximal effect
Summary of the method: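 Same-well cytotoxicity read. Gli1-Luc reporter 3T3 cells; compounds 24hr, 37C/5% CO2; CellTiter-Fluor fluorescence.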

[18] = qHTS assay to identify small molecule antagonists of the sonic hedgehog signaling (Shh) pathway - cell viability counter screen (AID 1259367); note: nearly all actives have a fitted effect of over 55% in size; note: potency is the fitted concentration of half-maximal effect
Summary of the method: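 Cells: 3T3 Gli1-Luc, 2,000/well, 4 hr pre-incubation. Compounds in DMSO, then conditioned medium. Incubation 24 hr, 37C, 5% CO2. CellTiter-Fluor at 23 hr, 1 hr, fluorescence.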

[19] = qHTS assay to identify small molecule phospholipidosis (PLD) inducers (AID 1259344; active = well fitted curve in the direction sought with a large enough effect; an effect the other way counts as inactive or inconclusive; note: % is set by controls: 0 for no effect and ±100 for the full control effect)
Summary of the method: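 Phospholipidosis is scored by imaging LipidTOX-stained pits in HepG2 cells exposed to compound for 24 h at 37 C; pit counts and integrated intensities per well and per cell serve as outputs.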

[20] = qHTS RealTime-Glo MT Cell Viability Assay in HEK293 cells - 8 hour (AID 1224887); note: nearly all actives have a fitted effect of over 50% in size; note: potency is the fitted concentration of half-maximal effect
Summary of the method: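 Cells were seeded together with NanoLuc luciferase and a prosubstrate that viable cells reduce to a luciferase substrate. After a 5 h incubation at 37 C/5% CO2, compounds were added and luminescence was measured repeatedly during 40 h of treatment.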

Chain of Estrogen receptor (Homo sapiens) (P03372 whole entry, looked up): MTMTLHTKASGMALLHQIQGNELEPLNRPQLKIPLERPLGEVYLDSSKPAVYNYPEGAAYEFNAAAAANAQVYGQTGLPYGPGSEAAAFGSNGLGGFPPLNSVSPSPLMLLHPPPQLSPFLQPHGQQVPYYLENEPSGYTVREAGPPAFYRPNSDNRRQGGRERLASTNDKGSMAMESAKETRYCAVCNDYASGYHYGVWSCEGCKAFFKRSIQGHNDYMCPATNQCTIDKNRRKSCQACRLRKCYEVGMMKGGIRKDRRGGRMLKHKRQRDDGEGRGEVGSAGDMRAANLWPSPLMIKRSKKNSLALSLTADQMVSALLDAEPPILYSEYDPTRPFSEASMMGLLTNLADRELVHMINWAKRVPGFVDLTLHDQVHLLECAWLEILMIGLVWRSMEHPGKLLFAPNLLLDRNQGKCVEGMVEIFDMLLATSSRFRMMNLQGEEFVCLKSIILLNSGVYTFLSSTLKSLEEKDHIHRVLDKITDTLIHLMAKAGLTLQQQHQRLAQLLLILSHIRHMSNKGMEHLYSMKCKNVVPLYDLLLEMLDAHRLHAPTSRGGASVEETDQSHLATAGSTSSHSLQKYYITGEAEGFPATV
Chain of Androgen receptor (Homo sapiens) (P10275 whole entry, looked up): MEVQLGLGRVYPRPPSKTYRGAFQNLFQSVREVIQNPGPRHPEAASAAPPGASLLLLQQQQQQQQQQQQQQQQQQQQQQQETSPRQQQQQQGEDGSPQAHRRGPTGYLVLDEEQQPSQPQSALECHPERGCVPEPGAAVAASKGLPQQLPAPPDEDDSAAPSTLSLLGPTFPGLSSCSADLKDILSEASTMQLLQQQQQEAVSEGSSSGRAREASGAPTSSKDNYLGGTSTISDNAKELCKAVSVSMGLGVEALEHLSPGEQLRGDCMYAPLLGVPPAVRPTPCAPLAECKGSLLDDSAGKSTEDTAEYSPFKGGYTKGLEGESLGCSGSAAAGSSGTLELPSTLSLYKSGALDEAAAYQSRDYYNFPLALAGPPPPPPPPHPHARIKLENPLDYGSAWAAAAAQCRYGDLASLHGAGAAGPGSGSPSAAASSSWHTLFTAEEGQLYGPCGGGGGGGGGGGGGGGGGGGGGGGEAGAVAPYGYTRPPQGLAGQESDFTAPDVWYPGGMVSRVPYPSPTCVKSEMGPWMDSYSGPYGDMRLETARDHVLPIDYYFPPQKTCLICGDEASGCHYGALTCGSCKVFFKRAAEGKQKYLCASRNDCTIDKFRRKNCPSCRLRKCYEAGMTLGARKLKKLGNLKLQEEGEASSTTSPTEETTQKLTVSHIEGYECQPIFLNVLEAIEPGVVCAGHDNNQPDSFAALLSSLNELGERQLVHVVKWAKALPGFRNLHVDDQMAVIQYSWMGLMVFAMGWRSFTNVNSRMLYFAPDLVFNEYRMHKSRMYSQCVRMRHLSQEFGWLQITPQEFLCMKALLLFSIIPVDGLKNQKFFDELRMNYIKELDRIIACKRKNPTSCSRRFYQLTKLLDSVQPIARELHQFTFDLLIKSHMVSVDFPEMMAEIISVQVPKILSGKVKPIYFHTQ

CCN(CC)c1ccc(C(=C2C=CC(=[N+](CC)CC)C=C2)c2cc(S(=O)(=O)O)ccc2S(=O)(=O)[O-])cc1
active: Potency [9] 7.5 µM | Potency [10] 9.44 µM | Potency [12] 2.66 µM
inactive: Potency [1] | Potency [2] | Potency [3] | Potency [4] | Potency [5] | Potency [6] | Potency [7] | Potency [8] | outcome [11]

CCCC(=O)Nc1ccc(O)c(C(C)=O)c1
inactive: Potency [1] | Potency [2] | Potency [3] | Potency [4] | Potency [5] | Potency [6] | Potency [7] | Potency [8] | Potency [13] | Potency [14] | Potency [15] | Potency [10] | Potency [16] | Potency [17] | Potency [18] | outcome [11] | Potency [12]

CCc1cc(C2=C(C(=O)O)N(c3ccccc3C(F)(F)F)S(=O)(=O)c3ccccc32)cc2c1OCO2
active: Potency [7] 24.3 µM | Potency [17] 12.1 µM | Potency [18] 12.1 µM
inactive: Potency [1] | Potency [2] | Potency [3] | Potency [4] | Potency [5] | Potency [6] | Potency [8] | Potency [13] | Potency [14] | Potency [10] | outcome [11] | Potency [12]

CCCCC/C=C\C/C=C\CCCCCCCC(=O)NC(C)c1ccccc1 (stereo not given)
inactive: Potency [1] | Potency [2] | Potency [3] | Potency [4] | Potency [5] | Potency [6] | Potency [7] | Potency [8] | Potency [13] | Potency [14] | PLD induction [19] -2.94% [at 7.66 µM] | Potency [10] | Potency [16] | outcome [11]
active: Potency [12] 13.3 µM

C=C1C(=C/C=C2\CCC[C@]3(C)[C@@H]([C@H](C)/C=C/[C@@H](O)C4CC4)CC[C@@H]23)C[C@@H](O)C[C@@H]1O
inactive: Potency [1] | Potency [2] | Potency [3] | Potency [4] | Potency [6] | Potency [7] | Potency [8] | Potency [14] | Potency [10] | Potency [17] | Potency [18] | outcome [11]
active: Potency [5] 19 µM | Potency [20] 19 µM | Potency [12] 0.0007 µM

COc1cc(Cl)c(OC)cc1N
inactive: Potency [1] | Potency [2] | Potency [3] | Potency [4] | Potency [5] | Potency [6] | Potency [7] | Potency [8] | Potency [13] | Potency [14] | Potency [10] | Potency [16] | Potency [17] | Potency [18] | outcome [11] | Potency [12]

CC1CCC(=O)C1=O (stereo not given)
inactive: Potency [1] | Potency [2] | Potency [3] | Potency [4] | Potency [5] | Potency [20] | Potency [7] | Potency [8] | Potency [13] | Potency [14] | Potency [15] | Potency [10] | Potency [16] | Potency [17] | Potency [18] | outcome [11] | Potency [12]

CC(C)OC(=O)C(C)N(C(=O)c1ccccc1)c1ccc(F)c(Cl)c1 (stereo not given)
inactive: Potency [1] | Potency [2] | Potency [3] | Potency [4] | Potency [5] | Potency [20] | Potency [6] | Potency [7] | Potency [14] | Potency [10] | Potency [16] | Potency [17] | outcome [11]
